The list is not random: actives were taken first. Their share in the collection is about 3.8%.
Ecoli rRNA inh – reduced GFP signal of wild-type E. coli, primary screen, bacterial rRNA inhibitor project, GFP/RFP fluorescence, OD600, single point; E. coli WT GFP vs humanized-ribosome RFP mutants, 24 h; stronger effect = lower value; DMSO median 0, no signal -100; GFP signal change (wild-type ribosome), % (no concentration beside the values); 350,000 compounds, 1.6% hits;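 active = significant combined selectivity score with lowered wild-type GFP, culture density cut under 30%, mutant RFP and density less affected; inactive = any of these conditions unmet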
ADAM10 inh – human ADAM10 inhibitors, primary screen, biochemical, QFRET, HTS; Disintegrin and metalloproteinase domain-containing protein 10 (Homo sapiens), O14672; recombinant ADAM10, EDANS/DABCYL FRET peptide cleavage, 3 h; inhibition, % at 7 µM; 370,000 compounds, 0.62% hits; AID 720582, 2013;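 active = inhibition above a per-campaign cutoff equal to the mean of compounds falling between control-based bounds plus 3 SD, cut at about 20% in these data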;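 also: 0% = DMSO wells while the 100% control is not disclosed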
Target sequence (O14672 214-748 limits assumed): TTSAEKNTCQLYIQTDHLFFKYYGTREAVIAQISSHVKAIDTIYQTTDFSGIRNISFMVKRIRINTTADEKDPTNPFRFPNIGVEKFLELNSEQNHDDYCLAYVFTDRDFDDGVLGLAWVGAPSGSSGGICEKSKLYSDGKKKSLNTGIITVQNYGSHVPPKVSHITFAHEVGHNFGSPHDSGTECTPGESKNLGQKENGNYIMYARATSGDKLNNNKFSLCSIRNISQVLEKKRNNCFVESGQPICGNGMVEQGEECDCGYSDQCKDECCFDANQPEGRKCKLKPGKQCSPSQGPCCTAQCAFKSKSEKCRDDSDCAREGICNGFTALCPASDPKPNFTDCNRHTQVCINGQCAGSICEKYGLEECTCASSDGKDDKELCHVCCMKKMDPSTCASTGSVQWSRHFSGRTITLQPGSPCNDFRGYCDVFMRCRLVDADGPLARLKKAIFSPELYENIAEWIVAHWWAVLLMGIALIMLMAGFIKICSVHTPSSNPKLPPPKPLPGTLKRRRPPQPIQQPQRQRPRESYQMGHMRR
ADAM17 inh – ADAM17 inhibitors, primary screen, biochemical, QFRET; Disintegrin and metalloproteinase domain-containing protein 17 (Homo sapiens), P78536; recombinant ADAM17, EDANS/DABCYL FRET peptide cleavage; inhibition, % at 6.95 µM; 370,000 compounds, 0.83% hits; AID 720648, 2013;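 active = inhibition above the mean of compounds lying between control limits plus 3 SD, set per campaign, cut at about 8.5% in these data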;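 also: 0% = DMSO-only wells as the low control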
FGF22 binding – binders of human FGF22 protein, primary screen, FGF22 synaptogenesis inhibitor project, biophysical, thermal shift, single point. activity (Tm shift, normalised), % at 9.99 µM. recombinant FGF22 thermal shift, SYPRO orange fluorescence; percent of sucrose octasulfate shift, DMSO zero. 340,000 compounds, 1.5% hits. AID 651658, 2012. Fibroblast growth factor 22 (Homo sapiens), Q9HCT0;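 active = mean Tm shift, scaled 0 neutral to 100 positive control, at about 1.3% or above, every replicate too, limit read from the data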
proKLK7 act – proKLK7 zymogen activators, primary screen, biochemical, fluorescence intensity | Kallikrein-7 (Homo sapiens), P49862 | purified proKLK7, EDANS-DABCYL substrate fluorescence; 100% is mature enzyme control, 0% vehicle | activation, % at 7 µM | 370,000 compounds, 0.9% hits;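 active = activation above the mean of all tested compounds plus 3 SD, computed per campaign excluding outliers beyond control limits, cut at about 13% in these data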
proKLK7 act conf – proKLK7 zymogen activators, confirmation, biochemical, fluorescence intensity, triplicate | activation, % at 7 µM | shares compounds with proKLK7 act | AID 686949, 2013 | 3,200 compounds, 68% hits | purified proKLK7, EDANS-DABCYL substrate fluorescence; scaled: vehicle 0, mature enzyme 100;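 active = activation, as change over the incubation, above the mean of all tested compounds plus 3 SD, cut at about 13% in these data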
EDANS-DABCYL int – EDANS-DABCYL substrate optical interference, artefact control for kallikrein-7 zymogen activator project, biochemical, fluorescence intensity, high throughput; activation, % at 7 µM; 3,200 compounds, 80% hits; AID 686952, 2013; shares compounds with proKLK7 act; no enzyme, 4 h; solvent 0%, active enzyme control 100%;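 active = activation above the all-compound mean plus 3 SD, ignoring values outside control-based bounds, cut at about 4.8% in these data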;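 also: value is the 4 h activation minus the activation read at time zero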
An asterisk follows results filed as active; i = inactive; / = no result shown.

SMILES | Ecoli rRNA inh | ADAM10 inh | ADAM17 inh | FGF22 binding | proKLK7 act | proKLK7 act conf | EDANS-DABCYL int
COc1ccc([C@@H]2C/C=C\C[C@@H](c3ccccc3)NC(=O)CCC(=O)N2)c(OC)c1 | -1 | / | / | / | / | / | /
CC1(C)Cc2c(ccc3ccccc23)C2=C(C(=O)N3CCCC3)C(=O)C(=O)N21 | -26* | -38 | -16 | 0 | 13* | 2 | 1
O=C(COc1ccc(/C=N/NC(=O)c2ccncc2)cc1)Nc1cccc([N+](=O)[O-])c1 | -7 | 6 | 0 | 0 | -1 | / | /
COc1ccc(NC(=O)N2CC3(C2)CN(C(=O)c2cccnc2)[C@H](CO)c2[nH]c4cc(OC)ccc4c23)cc1 | -3 | / | / | 0 | / | / | /
CCc1nc2ccc(C(=O)NCCOc3ccc(OC)cc3)cn2c1N(CC)Cc1cccc(Br)c1 | -44 | -105 | 6 | 0 | 0 | / | /
CC(NC(N)=O)C(=O)Nc1ccc(Cl)c(S(=O)(=O)Nc2ccc(Cl)cc2)c1 (stereo unspecified) | -3 | 5 | -2 | 0 | 0 | / | /
CCN(Cc1nc(-c2ccc(Cl)cc2)no1)CC1CCCO1 (stereo unspecified) | 4 | 6 | -3 | 0 | 1 | / | /
Cc1ccc(-c2cn3cccnc3n2)cc1 | 12 | i | i | 0 | 85* | 64* | 69*
CC(C)N(C(=O)[C@H]1C[C@H](CC(=O)NCCc2ccccn2)C(=O)N2CCc3c([nH]c4cc(-c5ccco5)ccc34)[C@]12C)C(C)C | 6 | i | -458 | 0 | 184* | 29* | 30*
CC(C)NC(=O)N(C)C[C@H]1Oc2ncc(C#CC3CCCCC3)cc2C(=O)N([C@H](C)CO)C[C@H]1C | 3 | / | / | / | / | / | /
O=C(Cc1cccs1)N/N=C/C=C\c1ccco1 | / | -3 | 1 | 1 | 0 | / | /
COc1ccc(/C=C/C(=O)c2ccc(O)cc2)cc1 | / | -97 | -17 | 1.5* | 13* | 4 | 2
Clc1ccc2nc(N3CCNCC3)nc(-c3ccccc3)c2c1 | / | -491 | -127 | / | 16* | -6 | -9
Cc1ccc(CN2CCN(Cc3cnc(N4CCOCC4)s3)CC2CCO)o1 (stereo unspecified) | / | -7 | 1 | 0 | 1 | / | /
Cc1ccc(/C=C2\Oc3c(ccc(O)c3CN3CCN(CCO)CC3)C2=O)cc1 | -6 | -260 | -105 | 0 | 96* | 79* | 73*
COc1ccc(CN(C)C[C@@H]2OCCCC[C@@H](C)Oc3ccc(NC(=O)Cc4ccccc4)cc3C(=O)N([C@H](C)CO)C[C@H]2C)cc1 | 2 | / | / | 0 | / | / | /
CN1C(=O)SC(Nc2cccc3ccccc23)C1=O (stereo unspecified) | / | -72 | -23 | / | 74* | 88* | 85*
CN(C)CCNC(=O)c1cc2c(s1)-c1ccccc1OC2 | -3 | i | i | 0 | 68* | 72* | 68*
C[C@H](CO)N1C[C@H](C)[C@H](CN(C)C)Oc2ccc(NC(=O)CCN3CCOCC3)cc2C1=O | -3 | / | / | 0 | / | / | /
COc1ccc(CN(C)C[C@@H]2Oc3ccc(NC(=O)CCCN(C)C)cc3C(=O)N([C@@H](C)CO)C[C@H]2C)cc1 | 4 | / | / | 0 | / | / | /
COc1ccccc1-n1c(N)c(C(=O)NCC2CCCO2)c2nc3ccccc3nc21 (stereo unspecified) | / | i | i | / | 14* | -168 | -174
COc1ccc(C2C3=C(CCCC3=O)N(CC(=O)O)C3=C2C(=O)CCC3)cc1Br | 11 | i | -496 | 0 | 30* | 28* | 43*

Screens (PubChem BioAssay)
